Experimental data reported in PubChem BioAssay (EPA / NIEHS).
Results filed as inconclusive are left out. Active and inactive are the calls of the source. Rule for the calls: active = hit-call score of the fitted dose curve at least 0.9, where 1 is the maximum; inconclusive = response in the unintended direction; inactive = score below 0.9.

The compounds below were run against human Retinoic Acid Receptor gamma (RARg), RARG (gene 5916) (UniProt P13631) (assay: ATG_RARg_TRANS: Attagene TRANS-FACTORIAL HepG2 Assay for human Retinoic Acid Receptor gamma (RARg) (AID 2283009);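 for AC50: AC50 is for reporter induction above DMSO meaning RARg activation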).
Chain of human Retinoic Acid Receptor gamma (RARg), RARG (gene 5916) (P13631 whole entry, looked up): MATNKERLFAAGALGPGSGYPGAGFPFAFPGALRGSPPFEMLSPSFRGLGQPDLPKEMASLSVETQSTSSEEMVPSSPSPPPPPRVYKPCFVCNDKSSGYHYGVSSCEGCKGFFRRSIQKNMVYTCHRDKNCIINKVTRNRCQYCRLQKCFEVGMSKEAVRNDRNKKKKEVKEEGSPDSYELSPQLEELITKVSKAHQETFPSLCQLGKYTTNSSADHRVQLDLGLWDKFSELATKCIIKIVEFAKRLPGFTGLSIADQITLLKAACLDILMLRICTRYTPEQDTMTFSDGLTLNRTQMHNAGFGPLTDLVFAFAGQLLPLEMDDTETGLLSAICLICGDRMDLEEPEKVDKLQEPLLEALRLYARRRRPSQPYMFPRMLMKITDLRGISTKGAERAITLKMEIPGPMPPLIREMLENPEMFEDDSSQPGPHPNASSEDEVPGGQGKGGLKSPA
Protocol: ATG_TRANS is a cell-based, multiplexed-readout assay that uses HepG2, a human liver cell line, with measurements taken at 24 hours after chemical dosing in a 24-well plate.ATG_RARg_TRANS is one of 30 assay component(s) measured or calculated from the ATG_TRANS assay. It is designed to make measurements of mRNA induction, a form of inducible reporter, as detected with fluorescence intensity signals by Reverse transcription polymerase chain reaction (RT-PCR) and Capillary electrophoresis technology.Data from the assay component ATG_RARg_TRANS was analyzed into 1 assay endpoint. This assay endpoint, ATG_RARg_TRANS, was analyzed in the positive analysis fitting direction relative to DMSO as the negative control and baseline of activity. Using a type of inducible reporter, measures of mRNA for gain-of-signal activity can be used to understand the reporter gene at the transcription factor-level as they relate to the gene RARG. Furthermore, this assay endpoint can be referred to as a primary readout, because this assay has produced multiple assay endpoints where this one serves a reporter gene function. To generalize the intended target to other relatable targets, this assay endpoint is annotated to the nuclear receptor intended target family, where the subfamily is non-steroidal.
Human liver HepG2 cells are transiently transfected with multiple reporter transcription units (MRTUs) in 6-well plates using FuGene 6 reagent (Roche; 3 ml FuGene/1 mg DNA). The MRTU constructs are regulated by a cis-regulating element (promoter). […] A major difference between the CIS and TRANS system is that in CIS activities of endogenous TFs are measured, whereas the TRANS assay evaluates changes in activities of exogenous, chimeric NR-Gal4 proteins. […] At the end of 24 hour incubation, total RNA was isolated using TriZol reagent (Invitrogen). The isolated RNA is then reverse-transcribed using oligo(dT) primer and Mo-MLV reverse transcriptase (Invitrogen) with DNAse I (Ambion) treatment for 30 min. The one-tenth of the produced cDNA was amplified by PCR using Taq DNA polymerase (Invitrogen) and two reporter sequence-specific primers. The PCR products were fluorescently labeled by primer extension with 6-arboxyfluorescein (6-FAM) 5'-labeled reporter sequence-specific primer (2 min at 95 C, 20 s at 68 C and 10 min at 72 C) and these products were digested with 5U of HpaI (New England Biolabs) for 2h at 37 C. […] The raw capillary electrophoresis data was processed using Attagraph software (Attagene).

| Structure (SMILES) | outcome | AC50 |
| --- | --- | --- |
| O=[N+]([O-])c1ccccc1C(F)(F)F | inactive | – |
| Clc1ccccn1 | inactive | – |
| CCCOCCC | inactive | – |
| c1ccc(CNc2ncnc3nc[nH]c23)cc1 | inactive | – |
| CCCCCCCCCCCCCCCCCC[N+](C)(C)C | – | 34.4 µM (active) |
| Cc1cc(O)cc(C)c1Cl | inactive | – |
| CCCCCCCC#N | inactive | – |
| O=C1NC(=O)C2CC=CCC12 (stereo unspecified) | inactive | – |
| CC(C)CC(=O)O | inactive | – |
| CCOC(=O)CC(=O)OCC | inactive | – |
| O=C(Oc1ccccc1)c1ccccc1 | inactive | – |
| CN1CCCC1 | inactive | – |
| CCC(=O)OCc1ccc(OC)cc1 | inactive | – |
| C=CCOC(=O)C(=C)C | inactive | – |
| COC(=O)[C@]1(C)CCC[C@@]2(C)[C@H]1CC=C1C=C(C(C)C)CC[C@@H]12 | inactive | – |
| O=C(C1CCCCC1)N1CC(=O)N2CCc3ccccc3C2C1 (stereo unspecified) | inactive | – |
| CCCCCCC(O)CCCCCCCCCCC(=O)OC (stereo unspecified) | inactive | – |
| CC=CC(=O)O | inactive | – |
| CCCCCC1CCCC(=O)O1 (stereo unspecified) | inactive | – |
| CCCCCCC1CCC(=O)O1 (stereo unspecified) | inactive | – |
| COC(=O)CCSCCC(=O)OC | inactive | – |
